This note sets out measurements from PubChem BioAssay (NCATS).

Several values for one entry are separate records, joined by “and”; a condition that tells them apart may be missing. Equal values may be shown once. Records with an inconclusive call do not appear. Activity calls are given as the source filed them. Calls come from the whole dose curve; as a rule, active = well fitted activation curve with a large enough effect; inconclusive = small, poorly fitted or top-dose-only effect; inactive = no such curve, though single readings can be large or run the other way. Residues, ends and D or L forms follow the SMILES beside them. *: point of attachment. Cbz = O=C(OCc1ccccc1)*
Potency is the fitted concentration of half-maximal effect.

Cellular tumor antigen p53 (Homo sapiens), sequence (P04637 whole entry, looked up): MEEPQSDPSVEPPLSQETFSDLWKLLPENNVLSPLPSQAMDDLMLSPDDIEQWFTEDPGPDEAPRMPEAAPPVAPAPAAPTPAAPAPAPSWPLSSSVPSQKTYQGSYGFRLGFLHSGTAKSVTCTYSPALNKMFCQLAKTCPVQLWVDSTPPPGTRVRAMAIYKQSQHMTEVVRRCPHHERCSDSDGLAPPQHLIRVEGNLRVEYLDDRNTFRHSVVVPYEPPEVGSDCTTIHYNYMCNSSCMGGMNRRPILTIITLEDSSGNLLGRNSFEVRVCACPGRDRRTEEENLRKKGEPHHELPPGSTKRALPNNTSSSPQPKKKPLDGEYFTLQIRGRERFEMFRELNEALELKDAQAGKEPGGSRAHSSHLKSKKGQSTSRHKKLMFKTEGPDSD

This experiment has as its target Cellular tumor antigen p53 (Homo sapiens) (UniProt P04637). Put plainly: Primary qHTS for small molecule compounds that upregulate eGFP-tagged delta133p53alpha (in N-terminal) cells. (AID 2060322).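 For activation: cells pre-induced with doxycycline then dosed without doxycycline; series mostly up to about 56 µM; 0% = DMSO vehicle and 100% = reference activator.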 Note: nearly all actives have a fitted effect of over 75% in size. The following applies: NCI-H358 eGFP-delta133p53alpha fluorescence, 24 h; activation: stronger effect = higher value. The text has this: Assay Development and Screening Technology
National Center for Advancing Translational Sciences (NCATS),
National Institute of Health (NIH), Rockville, Maryland
Cellular senescence (CS) is one of the hallmarks of aging and age-related diseases. Senescent cells are characterized by an irreversible growth arrest, an increase in senescence-associated beta-galactosidase (SA-beta-gal) activity and p16INK4a expression, an activation of the DNA damage response pathways, and the emergence of a senescence-associated secretory phenotype (SASP).
Delta133p53alpha, a human/primate-specific p53 protein isoform, delays or inhibits the induction of CS and SASP in various types of human cells, including progeria-derived fibroblasts, primary normal astrocytes, and CD8+ T lymphocytes. Induction of delta133p53alpha with small molecule compounds may provide therapeutic opportunities for inhibition of senescence/SASP-associated pathologies in progeria syndromes, astrocyte-mediated neuroprotection in neurodegenerative diseases, and possibly prevention and treatment of a wider range of senescence- and aging-associated diseases.
Here we report the development and validation of a cell-based quantitative high throughput screening (qHTS) assay in 1,536-well format. This qHTS assay uses the NCI-H358 cell line with doxycycline-inducible expression of enhanced green fluorescent protein (eGFP)-tagged delta133p53alpha, which allows efficient and highly quantitative measurement of the protein levels.
PROTOCOL TABLE (as described by Inglese J, Shamu CE and Guy RK. 2007)
SEQUENCE No. (e.g., 1, 2, 3, etc.); […] (e.g., Cells, Incubation, Reagent, etc.); VALUE; DESCRIPTION.
1; Cells; 4uL; 800 doxycycline treated cells / well in doxycycline-free media, 1536-well black, clear-bottom low base Aurora microplates.
2; Compounds; 23 nL; Kalypsis pin tool (Wako) equipped with 1536-well pin heads, 5-azacytidine positive control.
3; Incubation; 24 hr; 37C, 5% CO2; 95% relative humidity.
4; Aspiration; 1x; BioTek EL406 washer dispenser (Agilent).
5; Fixing; 3.5% paraformaldehyde, BioTek EL406 washer dispenser (Agilent).
6; Washing; 1x PBS; BioTek EL406 washer dispenser (Agilent).
7; Nuclei staining; 1:1000 dilution of Hoechst 33342 (Thermofisher), BioTek EL406 washer dispenser (Agilent).
8; Incubation; 20 min; in the dark at room temperature.
9; Washing; 2x, 1x PBS (ThermoFisher), BioTek EL406 washer dispenser (Agilent).
10; Reagent; 10 uL; 1x PBS per well, sealed with clear adhesive tape.
NOTES (numbers refer to sequence numbers above).
1. NCI-H358 cells expressing eGFP-tagged delta133p53alpha were grown in T75 culture flasks and treated with doxycycline for 24h, at 10 ng/ml for eGFP-D133p53a cells (N-terminal cell) and 100 ng/ml for D133p53a-eGFP cells (C-terminal cells). Cells were trypsinized, counted using a Counted 3 Automated Cell Counter (Thermo Fisher), and diluted to a concentration of 200,000 cells/ml. A Multidrop Combi Reagent Dispenser (ThermoFisher) was used to dispense 800 cells/well in […] of doxycycline-free media, into 1536-well black/clear bottom low base plates (AuroraMicroplates).
2. After plating cells, 23 nl of compound library, DMSO vehicle control or positive control (5-azacytidine) were transferred by Pin Tool (Wako). The plate map layout was the same for each plate: (column 1) non-doxycycline treated cells + DMSO vehicle control; (column 2) doxycycline treated cells + DMSO vehicle control baseline; (column 3) doxycycline treated cells + positive control 57.5 uM final concentration 5-azacytidine; (column 4) doxycycline treated cells + serial dilution of 5-azacytidine, 16-point 1:2 titration spanning 1.8 nM to […] final concentration; (columns 5-48) doxycycline treated cells + titration of library compounds.
3. Cells were incubated at 37 °C, 5 % CO2, 95% RH with breathable metal lid for 24h.
4-10. […] After two washes, 10 ul of 1X PBS (Thermo Fisher) was dispensed to each well. Clear adhesive plate seals (VWR) were applied and plates stored at 4 °C.
11. […]
For the compound `Cc1c(Cl)cccc1Nc1ccccc1C(=O)O`, the activation was 8.47% (inactive).
The same measure, in the same setting: under `C[C@]12CC[C@@H]3c4ccc(O)cc4C[C@@H](CCCCCCCCCS(=O)CCCC(F)(F)C(F)(F)F)[C@H]3[C@H]1CC[C@H]2O` (stereo not given in full) stands -2.43% (inactive); under `C[C@@H]1O[C@@H](O[C@H]2[C@H](O)[C@@H](O)[C@H](OC[C@H]3O[C@@H](OC(=O)[C@]45CCC(C)(C)C[C@H]4C4=CCC6[C@@]7(C)C[C@@H](O)[C@H](O)[C@@](C)(CO)C7[C@H](O)C[C@@]6(C)[C@]4(C)CC5)[C@H](O)[C@@H](O)[C@@H]3O)O[C@@H]2CO)[C@H](O)[C@H](O)[C@H]1O` (stereo not given in full), 16% (inactive); under `O=C(Nc1ccc(C(=O)O)c(O)c1)c1ccccc1`, -30.1% (inactive).
The same measure, in the same setting: under `CCCN1CCC=C(c2cc(-c3ccc(C)cc3)no2)C1` stands 2.86% (inactive).
Still for that read-out and setting: under `CC(=O)OC1CC2(C)C3=CCC4(C)C5C(O)C(O)C(C(C)C)C5(C)CCC4(C)C3CCC2C(C)(C)C1OC1OC(CO)C(O)C(O)C1O` (stereo not given) stands -1.53% (inactive); under `CC(C)(C)c1ccc(C(=O)CCCN2CCC(OC(c3ccccc3)c3ccccc3)CC2)cc1`, -44.6% (inactive); under `Cc1ccc2nc(NC(=O)CSc3nc4c(c(=O)n3-c3ccccc3)SCC4)sc2c1`, 24.2% (inactive) and -14.8% (inactive).
In the case of `O=C(O)[C@H](CC(=O)N1C[C@@H]2CCCC[C@H]2C1)Cc1ccccc1`, the activation was -15.3% (inactive).
The same measure, in the same setting: under `COC1CC(=O)CCC(C)OC(=O)CC1O` (stereo not given) stands -6.87% (inactive); under `O=C1c2c(O)cc(O)cc2O[C@H](c2cc(O)c(O)c(O)c2)[C@H]1O`, -0.847% (inactive).
The same measure, in the same setting: under `CC(=O)/C(C)=N/O` stands -2.27% (inactive); under `CCCCC(O)/C=C(C)/C=C/C=C/C(=O)N1CCCC1=O` (stereo not given), 13.4% (inactive); under `c1cc(CN2CCCNCCNCCCNCC2)ccc1CN1CCCNCCNCCCNCC1`, 39.7% (inactive).
Same read-out and setting: under `CC(=O)OC[C@@]12[C@H](O)C[C@@H](C)[C@]3(C[C@@H](c4ccoc4)OC3=O)[C@H]1C[C@H](O)C[C@]21CO1` stands 27.5% (inactive).
Turning to `CC(C)NC(=O)N1CC[C@H](N=C2Nc3cc(F)ccc3N(CC(F)F)c3ccc(Cl)cc32)C1`, the activation was 4.33% (inactive).
Still for that read-out and setting: under `COc1ccc2c(c1)c(CC(=O)OCC(=O)O)c(C)n2C(=O)c1ccc(Cl)cc1` stands -15.1% (inactive) and 5.95% (inactive); under `CCNC(=O)C1CC(F)(c2ccc(CN3CCCC3)c(F)c2)C1` (stereo not given), -9.07% (inactive); under `CCCC(=O)NCCc1c2n(c3ccc(OC)cc13)CCCc1ccccc1-2`, -45.5% (inactive).
Same read-out and setting: then `CC(C)C1CCC(CO)=CC1/C=C(\CO)C(=O)OCC1(O)CCC(C(C)C)C2C=C(C(=O)O)COC(=O)C21` (stereo not given), with 9.16% (inactive); and `c1ccc2c(c1)CCC[C@H]2Nc1nc2ccccc2[nH]1`, with 27.9% (inactive); and `Nc1ccc(S(=O)(=O)Nc2ccccc2)cc1`, with -15.9% (inactive).
For the compound `CN1CCc2nc(C(=O)N[C@@H]3C[C@@H](C(=O)N(C)C)CC[C@@H]3NC(=O)C(=O)Nc3ccc(Cl)cn3)sc2C1`, the activation is 1.91% (inactive).
In the case of `COc1c2c(c(C)c3c1C(=O)OC3)O[C@@]1(C)CC(O)C(C(C)(C)O)[C@](C)(CCC(=O)O)[C@H]1C2` (stereo not given in full), the activation was -9.16% (inactive).
As for `CNC(=O)[C@H](CC1=CN=C2C=CCC=C12)NC(=O)[C@@H](CC(=O)NO)CC(C)C`, the activation was 3.1% (inactive).
Still for that read-out and setting: under `COCCCOc1ccnc(CS(=O)c2nc3ccccc3[nH]2)c1C` (stereo not given) stands -8.47% (inactive) and 40% (inactive) and -11.5% (inactive); under `Nc1nc(Cl)nc2c1ncn2[C@H]1C[C@H](O)[C@@H](CO)O1`, 24.5% (inactive).
Same read-out and setting: under `CN(C)C(=O)NC1CCC(CCN2CCN(c3cccc(Cl)c3Cl)CC2)CC1` (stereo not given) stands -1.91% (inactive).
Still for that read-out and setting: under `CCN1CCC[C@H]1CNC(=O)c1c(O)c(Cl)cc(Cl)c1OC` stands -10% (inactive) and -6.2% (inactive).
For the compound `CC(C)C[C@@H](C=O)NC(=O)[C@H](CC(C)C)NC(=O)[C@H](CC(C)C)NC(=O)OCc1ccccc1` (Cbz-Leu-Leu-Leu-aldehyde), the Potency was 2.73 µM (active).
In the case of `O=C(c1ccc2nccnc2c1)N1CCCCC1`, the activation is -11% (inactive).
The same measure, in the same setting: under `CCCCCCCCCCCCCCCCCCN(CCCCCCCCCCCCCCCCCC)CCCN(CCO)CCO` stands -13.9% (inactive); under `O=C(CC1NCCC[C@H]1O)Cn1cnc2cc(Br)c(Cl)cc2c1=O` (stereo not given in full), 5.25% (inactive).
Regarding `CC(=O)O[C@H]1CC2C(COC(=O)CC(C)C)=CO[C@@H](OC(=O)CC(C)C)C2[C@]12CO2` (stereo not given in full), the Potency was 10.4 µM (active).
With `O=C(C[C@@H]1C(C(=O)O)=CO[C@@H](O[C@@H]2O[C@H](CO)[C@@H](O)[C@H](O)[C@H]2O)/C1=C\CO)OCCc1ccc(O)c(O)c1`, the activation is -14.3% (inactive).
Still for that read-out and setting: then `CN[C@H]1[C@@H](O)[C@@H]2O[C@@H]3O[C@H](C)CC(=O)[C@]3(O)O[C@@H]2[C@@H](NC)[C@H]1O`, with -7.34% (inactive); and `O=C1NC(=O)[C@@]2(CCOc3ccc(F)cc32)N1`, with -3.95% (inactive) and 3.53% (inactive); and `CC(C)CN(C[C@@H](O)[C@H](Cc1ccccc1)NC(=O)O[C@@H]1CO[C@H]2OCC[C@H]21)S(=O)(=O)c1ccc(N)cc1`, with -7.16% (inactive).
Still for that read-out and setting: then `CCOC(=O)Nc1ccc2c(c1)N(C(=O)CCN1CCOCC1)c1ccccc1S2`, with 4.18% (inactive).
On the same count and under the same terms, then `CCCCOc1ccc(-c2cncc(C(=O)NCc3cccnc3N3CCOCC3)c2)cc1Cl`, with 7.64% (inactive).
